Columns and labels:
Test in all cases: log2 ratio of Biotin-Ahx-Ub-VS probe labelling (fragment/DMSO); higher = less target engagement (more negative = stronger competition), active = hit call of the paper (q ≤ 0.05, log2 ratio ≤ -1)
Settings in all cases: compound concentration: 200 uM; treatment time: 3 h
USP9X = USP9X (UniProt Q93008)
How it was run: (§1)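 Fragment (200 µM) or vehicle was incubated for 3 h with triplicate HEK293T lysate samples of 495 µg, which were then treated with Biotin-Ahx-Ub-VS at 0.5 µM final for 1 h. Labelled DUBs were enriched on NeutrAvidin, digested with LysC and trypsin, and analysed by diaPASEF LC-MS/MS. Values are average log2 fragment/vehicle ratios from an unpaired t-test on global-median-normalised Spectronaut label-free quantities, using proteins with ≥2 unique peptides.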

UniProt O00487 = target: UniProt O00487
How it was run: as §1

UniProt O00507 = target: UniProt O00507
How it was run: as §1

UniProt P51784 = target: UniProt P51784
How it was run: as §1

UniProt Q5T2D3 = target: T1, UniProt Q5T2D3
T1 sequence (whole entry): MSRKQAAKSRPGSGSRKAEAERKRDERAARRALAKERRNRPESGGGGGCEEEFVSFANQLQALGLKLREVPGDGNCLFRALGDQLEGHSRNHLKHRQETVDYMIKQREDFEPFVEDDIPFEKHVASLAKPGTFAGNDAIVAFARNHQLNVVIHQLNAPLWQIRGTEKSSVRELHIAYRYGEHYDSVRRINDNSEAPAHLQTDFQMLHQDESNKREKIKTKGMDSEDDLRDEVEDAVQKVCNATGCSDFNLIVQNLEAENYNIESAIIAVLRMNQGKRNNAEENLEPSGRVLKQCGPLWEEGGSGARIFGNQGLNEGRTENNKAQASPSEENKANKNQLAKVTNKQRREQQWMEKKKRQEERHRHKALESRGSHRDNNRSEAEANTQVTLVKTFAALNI
How it was run: as §1

UniProt Q8TE49 = target: T2, UniProt Q8TE49
T2 sequence (whole entry): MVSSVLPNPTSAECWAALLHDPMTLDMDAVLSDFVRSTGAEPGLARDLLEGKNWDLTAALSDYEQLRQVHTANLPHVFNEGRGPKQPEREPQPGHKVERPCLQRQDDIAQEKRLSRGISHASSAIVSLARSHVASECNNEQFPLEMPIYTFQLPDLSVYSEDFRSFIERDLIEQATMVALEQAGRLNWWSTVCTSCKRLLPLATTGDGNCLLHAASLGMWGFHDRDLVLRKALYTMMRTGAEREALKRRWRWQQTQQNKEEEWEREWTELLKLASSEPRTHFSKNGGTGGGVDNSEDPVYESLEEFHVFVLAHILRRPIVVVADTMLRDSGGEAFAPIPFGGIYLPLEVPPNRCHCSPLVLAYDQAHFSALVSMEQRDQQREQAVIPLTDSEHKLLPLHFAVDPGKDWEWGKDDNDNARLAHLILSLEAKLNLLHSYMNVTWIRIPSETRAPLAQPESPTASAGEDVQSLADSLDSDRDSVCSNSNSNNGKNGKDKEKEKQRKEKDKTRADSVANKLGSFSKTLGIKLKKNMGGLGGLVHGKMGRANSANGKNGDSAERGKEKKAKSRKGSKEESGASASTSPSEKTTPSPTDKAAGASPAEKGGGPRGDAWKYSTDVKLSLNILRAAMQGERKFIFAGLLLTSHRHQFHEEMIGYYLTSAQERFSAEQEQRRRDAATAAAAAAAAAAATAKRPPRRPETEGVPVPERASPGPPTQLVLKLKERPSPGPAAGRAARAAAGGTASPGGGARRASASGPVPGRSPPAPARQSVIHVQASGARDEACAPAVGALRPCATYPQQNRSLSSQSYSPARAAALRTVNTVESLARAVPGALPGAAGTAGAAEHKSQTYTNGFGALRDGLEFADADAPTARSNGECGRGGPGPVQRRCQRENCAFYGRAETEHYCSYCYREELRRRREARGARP
How it was run: as §1

UniProt Q9P2H5 = target: T3, UniProt Q9P2H5
T3 sequence (whole entry): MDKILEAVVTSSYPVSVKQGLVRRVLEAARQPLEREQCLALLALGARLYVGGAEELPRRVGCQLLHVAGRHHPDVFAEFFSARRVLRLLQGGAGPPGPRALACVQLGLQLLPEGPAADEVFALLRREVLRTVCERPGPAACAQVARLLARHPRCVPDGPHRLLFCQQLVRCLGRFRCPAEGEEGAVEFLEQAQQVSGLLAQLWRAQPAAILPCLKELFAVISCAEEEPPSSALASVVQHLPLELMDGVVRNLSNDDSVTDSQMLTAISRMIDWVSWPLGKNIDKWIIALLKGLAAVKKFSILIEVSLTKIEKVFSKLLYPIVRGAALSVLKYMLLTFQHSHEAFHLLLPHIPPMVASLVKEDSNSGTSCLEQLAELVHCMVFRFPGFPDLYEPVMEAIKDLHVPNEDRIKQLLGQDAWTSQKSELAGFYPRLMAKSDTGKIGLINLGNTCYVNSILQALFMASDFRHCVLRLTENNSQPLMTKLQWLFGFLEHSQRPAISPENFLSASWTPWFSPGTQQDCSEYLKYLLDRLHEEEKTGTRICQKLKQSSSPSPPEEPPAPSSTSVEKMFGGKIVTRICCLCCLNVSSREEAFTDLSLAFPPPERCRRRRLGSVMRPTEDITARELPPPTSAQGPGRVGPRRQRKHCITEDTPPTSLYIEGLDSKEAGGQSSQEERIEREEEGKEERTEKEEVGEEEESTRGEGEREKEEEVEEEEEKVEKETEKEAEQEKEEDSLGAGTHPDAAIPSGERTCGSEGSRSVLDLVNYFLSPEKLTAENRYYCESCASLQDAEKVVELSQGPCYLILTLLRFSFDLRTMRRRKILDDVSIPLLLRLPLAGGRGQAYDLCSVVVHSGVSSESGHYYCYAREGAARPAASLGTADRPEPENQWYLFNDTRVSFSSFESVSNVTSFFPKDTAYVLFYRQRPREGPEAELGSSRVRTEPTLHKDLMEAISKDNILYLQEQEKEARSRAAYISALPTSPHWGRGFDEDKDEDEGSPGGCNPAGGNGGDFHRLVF
How it was run: as §1

UniProt Q9UGI0 = target: T4, UniProt Q9UGI0
T4 sequence (whole entry): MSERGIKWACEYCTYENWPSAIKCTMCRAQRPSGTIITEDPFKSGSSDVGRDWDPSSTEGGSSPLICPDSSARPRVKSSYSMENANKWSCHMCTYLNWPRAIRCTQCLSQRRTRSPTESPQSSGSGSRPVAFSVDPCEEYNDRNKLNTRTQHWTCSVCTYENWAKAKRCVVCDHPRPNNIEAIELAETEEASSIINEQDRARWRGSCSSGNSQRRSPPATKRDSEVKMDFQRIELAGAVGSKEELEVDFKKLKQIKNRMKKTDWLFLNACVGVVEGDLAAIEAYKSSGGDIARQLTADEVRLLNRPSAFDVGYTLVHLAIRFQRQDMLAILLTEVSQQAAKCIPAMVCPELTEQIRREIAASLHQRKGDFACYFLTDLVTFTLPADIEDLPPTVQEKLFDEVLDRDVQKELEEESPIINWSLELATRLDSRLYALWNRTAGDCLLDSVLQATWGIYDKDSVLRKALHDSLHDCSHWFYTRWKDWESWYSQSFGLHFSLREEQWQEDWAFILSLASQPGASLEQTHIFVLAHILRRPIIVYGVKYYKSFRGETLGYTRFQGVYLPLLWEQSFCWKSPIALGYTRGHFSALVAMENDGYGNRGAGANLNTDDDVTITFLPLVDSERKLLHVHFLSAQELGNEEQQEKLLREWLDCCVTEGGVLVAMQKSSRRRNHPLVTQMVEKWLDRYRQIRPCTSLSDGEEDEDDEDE
How it was run: as §1

YOD1 = target: T5, YOD1 (UniProt Q5VVQ6)
T5 sequence (whole entry): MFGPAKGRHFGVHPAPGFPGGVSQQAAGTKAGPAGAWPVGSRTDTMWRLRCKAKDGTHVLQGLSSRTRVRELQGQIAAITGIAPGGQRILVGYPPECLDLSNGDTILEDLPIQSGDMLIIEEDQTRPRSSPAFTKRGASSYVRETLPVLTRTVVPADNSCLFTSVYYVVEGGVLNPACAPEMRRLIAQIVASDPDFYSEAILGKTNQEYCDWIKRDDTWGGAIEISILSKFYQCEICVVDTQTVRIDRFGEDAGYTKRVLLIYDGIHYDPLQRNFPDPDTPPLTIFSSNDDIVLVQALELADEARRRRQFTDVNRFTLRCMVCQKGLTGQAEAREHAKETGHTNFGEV
How it was run: as §1

Measured: log2 ratio of Biotin-Ahx-Ub-VS probe labelling

Sequence of USP9X (Q93008 whole entry, the tested form may be a part): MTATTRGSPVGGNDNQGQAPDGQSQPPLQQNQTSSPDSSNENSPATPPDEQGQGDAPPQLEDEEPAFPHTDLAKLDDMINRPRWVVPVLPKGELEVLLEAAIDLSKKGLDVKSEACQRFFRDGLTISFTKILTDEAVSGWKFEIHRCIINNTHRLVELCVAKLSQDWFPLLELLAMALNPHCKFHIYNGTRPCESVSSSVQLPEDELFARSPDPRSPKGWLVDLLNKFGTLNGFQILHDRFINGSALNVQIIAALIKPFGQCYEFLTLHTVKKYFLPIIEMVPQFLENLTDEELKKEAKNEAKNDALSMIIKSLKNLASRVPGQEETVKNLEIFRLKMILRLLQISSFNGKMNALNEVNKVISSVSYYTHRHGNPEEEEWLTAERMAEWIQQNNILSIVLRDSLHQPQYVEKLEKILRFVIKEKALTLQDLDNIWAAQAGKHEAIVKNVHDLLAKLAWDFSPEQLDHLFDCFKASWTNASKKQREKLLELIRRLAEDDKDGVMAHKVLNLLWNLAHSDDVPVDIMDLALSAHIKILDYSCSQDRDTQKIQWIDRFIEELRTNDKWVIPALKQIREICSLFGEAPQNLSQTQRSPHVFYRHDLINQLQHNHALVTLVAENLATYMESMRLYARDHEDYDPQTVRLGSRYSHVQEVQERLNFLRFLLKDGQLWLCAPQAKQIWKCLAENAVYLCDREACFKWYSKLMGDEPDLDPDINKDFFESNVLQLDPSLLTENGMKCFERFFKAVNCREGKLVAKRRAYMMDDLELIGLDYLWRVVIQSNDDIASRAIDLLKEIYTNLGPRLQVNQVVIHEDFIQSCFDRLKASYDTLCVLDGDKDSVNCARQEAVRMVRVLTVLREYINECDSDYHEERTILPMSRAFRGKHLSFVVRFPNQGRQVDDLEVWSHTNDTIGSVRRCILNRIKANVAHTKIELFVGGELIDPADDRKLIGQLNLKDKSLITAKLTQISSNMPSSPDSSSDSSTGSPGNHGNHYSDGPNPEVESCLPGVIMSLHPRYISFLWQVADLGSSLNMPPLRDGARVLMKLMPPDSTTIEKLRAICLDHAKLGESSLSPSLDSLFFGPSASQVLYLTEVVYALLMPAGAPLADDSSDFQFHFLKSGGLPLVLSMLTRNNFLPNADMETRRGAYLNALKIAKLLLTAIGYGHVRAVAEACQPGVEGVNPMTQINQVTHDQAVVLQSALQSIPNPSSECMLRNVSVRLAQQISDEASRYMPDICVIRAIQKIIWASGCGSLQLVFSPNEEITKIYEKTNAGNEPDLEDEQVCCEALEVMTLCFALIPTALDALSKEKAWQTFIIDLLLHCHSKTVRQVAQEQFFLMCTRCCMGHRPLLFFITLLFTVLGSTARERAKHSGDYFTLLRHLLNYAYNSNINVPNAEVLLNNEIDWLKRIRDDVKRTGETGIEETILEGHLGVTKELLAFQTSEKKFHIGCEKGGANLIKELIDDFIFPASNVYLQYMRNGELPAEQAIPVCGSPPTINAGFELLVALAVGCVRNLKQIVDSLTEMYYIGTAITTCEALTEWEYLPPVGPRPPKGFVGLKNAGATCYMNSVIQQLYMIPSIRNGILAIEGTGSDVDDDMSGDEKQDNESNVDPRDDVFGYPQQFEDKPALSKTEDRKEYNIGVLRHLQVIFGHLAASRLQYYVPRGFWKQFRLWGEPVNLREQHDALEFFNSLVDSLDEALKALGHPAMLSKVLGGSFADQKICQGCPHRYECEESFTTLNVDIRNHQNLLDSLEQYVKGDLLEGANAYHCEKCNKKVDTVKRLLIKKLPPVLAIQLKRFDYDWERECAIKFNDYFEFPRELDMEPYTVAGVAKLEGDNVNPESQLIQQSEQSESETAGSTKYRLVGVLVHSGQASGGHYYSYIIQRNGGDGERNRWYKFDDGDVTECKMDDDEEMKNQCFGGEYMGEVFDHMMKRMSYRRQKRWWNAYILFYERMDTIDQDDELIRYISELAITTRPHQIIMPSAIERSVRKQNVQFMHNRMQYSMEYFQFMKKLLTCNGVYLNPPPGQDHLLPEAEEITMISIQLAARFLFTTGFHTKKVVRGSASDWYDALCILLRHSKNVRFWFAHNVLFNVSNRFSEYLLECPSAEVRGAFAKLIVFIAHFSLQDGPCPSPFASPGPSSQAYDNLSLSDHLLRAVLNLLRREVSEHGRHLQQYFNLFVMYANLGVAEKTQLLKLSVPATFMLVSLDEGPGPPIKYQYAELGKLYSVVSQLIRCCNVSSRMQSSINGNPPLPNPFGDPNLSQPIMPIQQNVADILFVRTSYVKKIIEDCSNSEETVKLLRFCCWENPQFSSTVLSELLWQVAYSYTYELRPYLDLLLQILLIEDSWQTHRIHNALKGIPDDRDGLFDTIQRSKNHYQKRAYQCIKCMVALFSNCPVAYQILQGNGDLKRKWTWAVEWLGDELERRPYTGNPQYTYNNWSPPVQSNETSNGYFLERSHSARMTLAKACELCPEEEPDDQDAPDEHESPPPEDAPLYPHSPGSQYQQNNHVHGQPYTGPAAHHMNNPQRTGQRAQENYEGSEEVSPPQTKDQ
Sequence of UniProt P51784 (P51784 whole entry): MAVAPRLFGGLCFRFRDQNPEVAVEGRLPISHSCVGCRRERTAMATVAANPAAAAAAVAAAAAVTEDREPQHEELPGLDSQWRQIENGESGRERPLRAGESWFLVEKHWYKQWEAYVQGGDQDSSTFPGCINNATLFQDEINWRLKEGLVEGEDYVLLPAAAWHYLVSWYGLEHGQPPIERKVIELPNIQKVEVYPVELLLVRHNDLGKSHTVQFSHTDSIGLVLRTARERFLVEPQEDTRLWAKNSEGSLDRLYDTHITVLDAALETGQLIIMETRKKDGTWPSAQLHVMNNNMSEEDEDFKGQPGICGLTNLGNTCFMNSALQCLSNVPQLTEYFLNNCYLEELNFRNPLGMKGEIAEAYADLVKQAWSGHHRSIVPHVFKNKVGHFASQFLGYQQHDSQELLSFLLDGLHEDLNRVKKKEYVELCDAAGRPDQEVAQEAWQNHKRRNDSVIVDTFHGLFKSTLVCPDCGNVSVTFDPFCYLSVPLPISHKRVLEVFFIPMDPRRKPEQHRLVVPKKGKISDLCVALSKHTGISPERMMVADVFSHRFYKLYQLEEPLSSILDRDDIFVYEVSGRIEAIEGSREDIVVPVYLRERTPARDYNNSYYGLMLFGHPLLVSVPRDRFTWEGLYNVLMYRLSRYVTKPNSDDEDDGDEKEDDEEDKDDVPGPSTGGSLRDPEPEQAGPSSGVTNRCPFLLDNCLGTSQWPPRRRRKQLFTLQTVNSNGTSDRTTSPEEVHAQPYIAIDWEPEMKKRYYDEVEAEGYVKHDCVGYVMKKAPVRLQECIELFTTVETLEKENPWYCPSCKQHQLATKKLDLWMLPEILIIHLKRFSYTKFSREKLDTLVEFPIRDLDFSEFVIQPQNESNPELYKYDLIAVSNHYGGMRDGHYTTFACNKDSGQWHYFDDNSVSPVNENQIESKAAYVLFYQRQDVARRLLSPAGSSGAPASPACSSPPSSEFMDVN
Sequence of UniProt O00487 (O00487 whole entry): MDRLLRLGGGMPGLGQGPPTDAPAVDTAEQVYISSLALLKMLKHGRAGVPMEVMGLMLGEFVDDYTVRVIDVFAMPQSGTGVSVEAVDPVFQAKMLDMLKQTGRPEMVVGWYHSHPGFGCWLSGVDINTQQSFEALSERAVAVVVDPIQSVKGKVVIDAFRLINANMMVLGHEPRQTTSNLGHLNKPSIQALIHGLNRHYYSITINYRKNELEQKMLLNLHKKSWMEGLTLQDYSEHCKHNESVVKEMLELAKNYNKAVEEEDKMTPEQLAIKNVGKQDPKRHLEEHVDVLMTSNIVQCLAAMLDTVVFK

CC(O)CC1CCN(C(=O)CCl)CC1 (centres undefined)
inactive: USP9X -0.195 | UniProt O00487 -0.189 | UniProt O00507 0.0435 | UniProt P51784 -0.0578 | UniProt Q5T2D3 -0.0758 | UniProt Q8TE49 -0.714 | UniProt Q9P2H5 0.0392 | UniProt Q9UGI0 0.164 | YOD1 -0.124
